Assay results published in PubChem BioAssay (NCI).
This is part of a sample that, as a whole, favours compounds with a hit. Of some 83,000 tested, about 20% had one in any assay.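 Treatment: one concentration, 48 hours, 96-well format. Scoring: percent growth, with anything below 10 considered active.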 Active and inactive are the calls of the source.

Columns and labels:
Test in all cases: NCI-60 one-dose screen, 48 h (100 = growth as untreated, 0 = no growth, -100 = all killed)
Details in all cases: 10 µM unless noted
[1] = system: NCI-H23 lung
[2] = system: NCI-H226 lung
[3] = system: NCI-H322M lung
[4] = system: HOP-62 NSCLC
[5] = system: NCI-H460 lung
[6] = system: HOP-92 NSCLC
[7] = system: NCI-H522 lung
[8] = system: A549/ATCC NSCLC
[9] = system: 786-0 renal
[10] = system: COLO 205 colon
[11] = system: DU-145 prostate
[12] = system: K-562 leukemia
[13] = system: MALME-3M melanoma
[14] = system: MDA-MB-231 breast
[15] = system: RXF 393 renal
[16] = system: SF-268 CNS
[17] = system: SF-295 CNS
[18] = system: SF-539 CNS
[19] = system: UACC-257 melanoma
[20] = system: M14 melanoma

Measured: growth

CC(=O)OCc1cc[c]([Hg][Cl])o1
active: [7] -53.6% | [10] -1.94% | [12] 7.96% | [13] -39.7% | [15] -38.7%
inactive: [1] 58.8% | [2] 81.5% | [3] 98.7% | [4] 91.4% | [5] 84.9% | [6] 53.8% | [8] 73.9% | [9] 24.5% | [11] 84.2% | [14] 26% | [16] 22.5% | [17] 78.1% | [18] 44.2% | [19] 53.5% | [20] 13%

C[C@@H]1O[C@@H](O[C@H]2C[C@@H](O)[C@]3(CO)C4C(CC[C@]3(O)C2)[C@@]2(O)CC[C@H](C3=CC(=O)OC3)[C@@]2(C)C[C@H]4O)[C@H](O)[C@H](O)[C@H]1O (stereo not given in full)
active: [1] -67.1% | [2] -72.3% | [3] -64.5% | [4] -99.5% | [5] -75.9% | [6] -0.733% | [7] -54.4% | [8] -91.4% | [9] -95.3% | [10] -84.2% | [11] -94.4% | [12] -22.4% | [13] -31% | [14] -22.5% | [15] -26.6% | [16] -91.7% | [17] -51.5% | [18] -80.1% | [19] -91.7% | [20] -86.2%

CC[C@H](C)[C@H](NC(=O)[C@H]1CCCCN1C)C(=O)N(C)[C@H](CC(=O)c1nc(C(=O)N[C@@H](Cc2ccccc2)C[C@H](C)C(=O)O)cs1)C(C)C
inactive: [1] 93.2% | [2] 92.3% | [3] 107% | [4] 77% | [5] 91% | [6] 49% | [8] 94.8% | [9] 89.7% | [10] 82.8% | [11] 106% | [12] 32.2% | [13] 67.1% | [14] 88% | [15] 87.1% | [16] 84.2% | [17] 87.4% | [18] 75.8% | [19] 74% | [20] 57.9%
active: [7] -9.54%

CCn1cnc2c(Nc3cccc(Cl)c3)nc(N[C@@H]3CCCC[C@@H]3N)nc21
inactive: [2] 10.6% | [3] 15.4% | [13] 15% | [19] 14.1%
active: [1] -21.5% | [4] -11.1% | [5] 1.68% | [6] -9.78% | [7] -32.4% | [8] -7.67% | [9] 1.83% | [10] -67.6% | [11] 6.73% | [12] -2.92% | [14] -22.3% | [15] -44.5% | [16] 0.266% | [17] 9.85% | [18] -5.76% | [20] -45.8%

COC(=O)[C@@H](C)C[C@H](Cc1ccccc1)NC(=O)c1csc([C@@H](C[C@H](C(C)C)N(C)C(=O)[C@@H](NC(=O)[C@H]2CCCCN2C)C2CCCCC2)OC(C)=O)n1
inactive: [1] 16.1% | [2] 20.5% | [3] 34.1% | [8] 11.4% | [13] 56.9% | [15] 65.5% | [19] 48%
active: [4] -19.8% | [5] 1.05% | [6] -13.2% | [7] -32.1% | [9] 3.22% | [10] -75.7% | [11] 6.23% | [12] -0.636% | [14] -3.53% | [16] 8.92% | [17] -3.03% | [18] -22.3% | [20] -35.1%

COc1ccc(/C=C\c2cc(OC)c(OC)c(OC)c2)cc1OCC(=O)Nc1nc2ccc(OC(F)(F)F)cc2s1
inactive: [1] 35.6% | [2] 74.2% | [3] 73.6% | [4] 53.7% | [5] 12.4% | [6] 55.9% | [7] 15.8% | [8] 66.5% | [9] 92.6% | [10] 106% | [12] 22.9% | [13] 26.4% | [14] 36.7% | [15] 26.4% | [16] 45.8% | [17] 40.8% | [18] 14% | [19] 58.7% | [20] 11.5%
active: [11] 6.56%

COc1ccc(Nc2ccnc3cc(Cl)ccc23)cc1CN(CCCl)CCCl
inactive: [2] 22.9%
active: [1] -46.7% | [3] -34% | [4] -38.8% | [5] -18.2% | [6] -39% | [7] -47.6% | [8] 1.03% | [9] -53.3% | [10] -37.1% | [11] -26.4% | [12] 0.691% | [13] -85.3% | [14] 0.96% | [15] -72.3% | [16] -29.3% | [17] -24.8% | [18] -75.8% | [19] -39.1% | [20] -58.4%

CC12CCC3C(CCC4=CC(=O)CCC43CF)C1CCC2=O (stereo not given)
inactive: [1] 106% | [2] 111% | [3] 102% | [4] 124% | [5] 109% | [6] 114% | [7] 87.3% | [8] 99.3% | [9] 106% | [10] 135% | [11] 116% | [12] 93.5% | [13] 94.2% | [14] 118% | [15] 67.7% | [16] 110% | [17] 106% | [18] 106% | [19] 97% | [20] 103%

C=C1C[C@](OC)([C@H](O)C(=O)N[C@@H](OC)[C@@H]2C[C@@H](O)C(C)(C)[C@@H](C[C@@H](COC)OC)O2)O[C@H](C)[C@@H]1C
active: [1] -27.7% | [2] -75.5% | [3] -21% | [4] -35.4% | [5] -41.4% | [6] -65.1% | [7] -55.1% | [8] -49.1% | [9] -61.9% | [10] -15.6% | [11] -49.9% | [12] -50.1% | [13] -71.1% | [14] -55.7% | [15] -92.7% | [16] -32.4% | [17] -51.4% | [18] -65.9% | [19] -53.4% | [20] -54.6%

CCCCC1(CCC)C(=O)NC(=S)NC1=O
inactive: [1] 100% | [2] 106% | [3] 112% | [4] 99.6% | [5] 108% | [6] 71.4% | [7] 81.7% | [8] 125% | [9] 93.8% | [10] 112% | [11] 119% | [12] 121% | [13] 119% | [14] 113% | [15] 195% | [16] 107% | [17] 102% | [18] 94.9% | [19] 131% | [20] 106%

Cc1c(NS(=O)(=O)c2ccccc2)ccc([N+](=O)[O-])c1Cl
inactive: [1] 58.6% | [2] 62.7% | [3] 102% | [4] 95.1% | [5] 67% | [7] 55.7% | [8] 58.6% | [9] 41.1% | [10] 109% | [11] 94% | [12] 74.4% | [13] 35.3% | [14] 84.8% | [15] 77% | [16] 75.9% | [17] 31% | [18] 67.4% | [19] 59.5% | [20] 70.4%
active: [6] -9.14%

Clc1ccc(CSC(Cn2ccnc2)c2ccc(Cl)cc2Cl)cc1 (stereo not given)
inactive: [1] 27.1% | [2] 52.2% | [3] 63.3% | [4] 52.6% | [5] 23.2% | [7] 34.6% | [8] 27.5% | [9] 34.2% | [11] 68.3% | [12] 10.2% | [13] 21% | [14] 64.7% | [15] 15.3% | [16] 50.2% | [17] 10.7% | [18] 44.4% | [19] 23.1% | [20] 29.7%
active: [6] -4.58% | [10] -55.2%

CCC(C)(C)[C@H](NC(=O)[C@H]1CCCCN1C)C(=O)N(C)[C@H](C[C@@H](OC(C)=O)c1nc(C(=O)N[C@@H](Cc2ccccc2)C[C@H](C)C(=O)O)cs1)C(C)C
inactive: [1] 29.8% | [3] 41.5% | [4] 15% | [6] 19.4% | [8] 13.1% | [9] 10.8% | [13] 27.4% | [14] 15.7% | [15] 38.4% | [16] 23.3% | [19] 55.5%
active: [2] -44.7% | [5] 5.25% | [7] -32.1% | [10] -51.2% | [11] 0.164% | [12] 6.58% | [17] -7.51% | [18] -31% | [20] -19.3%

O=C1C(=Cc2cn(Cc3ccccc3)c3ccccc23)C(=O)N(Cc2ccccc2)C(=O)N1Cc1ccccc1
active: [2] -49.4%
inactive: [1] 87.8% | [3] 105% | [4] 85.5% | [5] 36% | [6] 90.9% | [7] 87.6% | [8] 80.1% | [9] 93.3% | [10] 26.4% | [11] 110% | [12] 81.5% | [13] 105% | [14] 89.3% | [15] 57.6% | [16] 87.5% | [17] 34.4% | [18] 83.5% | [19] 52.9% | [20] 104%

C[C@@]12CC[C@@H](O)C[C@@H]1CC[C@H]1[C@H]2CC[C@@]2(C)[C@H](c3ccc(=O)oc3)CC[C@@]12O
active: [1] -50% | [2] -91.9% | [3] -45.3% | [4] -75.3% | [5] -78.7% | [6] -13.1% | [7] -26% | [8] -61.9% | [9] -51.1% | [10] -68.1% | [11] -97.4% | [12] 0.291% | [13] -45.4% | [14] -33.9% | [15] -39.9% | [16] -73.1% | [17] -84.5% | [18] -85.4% | [19] -78.8% | [20] -50.7%
